Activity calls are given as the source filed them. Rule for the calls: active = hit-call score of the fitted dose curve at least 0.9, where 1 is the maximum; inactive = score below 0.9.
Columns and labels:
[1] = ATG_E_Box_CIS: Attagene CIS-FACTORIAL HepG2 Assay for human Enhancer Box (E-box) (AID 2282936); settings: HepG2 E-box cis-reporter transcription, actives raise or lower the signal
In short: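 Multiplexed CIS reporter system in transiently transfected HepG2 cells measures native transcription factor activity. Reporter RNA after 24 h exposure is profiled by RT-PCR-capillary electrophoresis.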

[2] = ATG_EGR_CIS: Attagene CIS-FACTORIAL HepG2 Assay for human Early Growth Response 1 (EGR1) (AID 2282938); settings: HepG2 Attagene CIS-FACTORIAL EGR reporter mRNA; actives raise or lower the signal
In short: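 Transient transfection of human HepG2 with multiple cis-regulated reporter units, chemical exposure 24 h, total RNA isolated. Reverse transcription, PCR, fluorescent labelling and capillary electrophoresis quantify reporter transcripts; activity fitted bidirectionally against DMSO.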

[3] = ATG_M_19_CIS: Attagene CIS-FACTORIAL HepG2 Assay for M19 Transcription Factor (Internal Marker) (AID 2282939); settings: HepG2 Attagene CIS-FACTORIAL M19 internal marker reporter; actives raise or lower the signal
In short: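 Signals come from fluorescence of labelled reporter-specific PCR fragments resolved by capillary electrophoresis, following 24 h treatment of HepG2 cells transfected with cis-promoter reporter units; activity was fitted in both directions relative to DMSO.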

[4] = ATG_ERE_CIS: Attagene CIS-FACTORIAL HepG2 Assay for Estrogen Response Element (ERE) (AID 2282940); settings: HepG2 ERE cis-reporter, Attagene RNA transcript; actives raise or lower the signal
In short: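 Fluorescence of capillary-separated, FAM-labelled reporter cDNA fragments indicates reporter mRNA levels in HepG2 cells exposed to chemicals for 24 h. Transient transfection with cis-regulated units; data fitted in both directions against DMSO.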

[5] = ATG_Ets_CIS: Attagene CIS-FACTORIAL HepG2 Assay for human Erythroblast Transformation Specific (ETS) (AID 2282941); settings: HepG2 ETS cis-reporter transcription, actives raise or lower the signal
In short: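 Steps: transfect HepG2 with multiple reporter units; treat compound 24 h; isolate RNA, DNase-treat, reverse-transcribe; PCR-amplify, label with 6-FAM, digest with HpaI; separate by capillary electrophoresis. Activity fitted both directions versus DMSO.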

[6] = target: Hepatocyte nuclear factor 3-beta (Homo sapiens) (UniProt Q9Y261); assay: ATG_FoxA2_CIS: Attagene CIS-FACTORIAL HepG2 Assay for human Forkhead box A2 (FOXA2) (AID 2282942); settings: HepG2 cis-reporter transcription factor activity, 24 h; actives raise or lower the signal
In short: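 Transient MRTU transfection of HepG2 liver cells; 24 h treatment; total RNA → oligo(dT) RT → PCR → FAM primer extension → HpaI cut → CE. Bidirectional fit vs DMSO.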

[7] = ATG_FoxO_CIS: Attagene CIS-FACTORIAL HepG2 Assay for human Forkhead box O (FoxO) (AID 2282943); settings: HepG2 Attagene cis-reporter, FoxO element, mRNA; actives raise or lower the signal
In short: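 Values reflect reporter mRNA induction or loss in HepG2 cells 24 h post-dosing, fitted bidirectionally with DMSO as negative control and baseline. Detection used RT-PCR and fluorescence capillary electrophoresis.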

[8] = ATG_GATA_CIS: Attagene CIS-FACTORIAL HepG2 Assay for human GATA Binding Protein (AID 2282944); settings: HepG2 GATA cis-element reporter, Attagene multiplex mRNA; actives raise or lower the signal
In short: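 After transfecting HepG2 cells with multiple cis-regulated reporter units, chemicals are dosed for 24 h; isolated RNA undergoes RT-PCR and fluorescent labeling before capillary electrophoresis, with activity expressed against DMSO.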

[9] = ATG_GLI_CIS: Attagene CIS-FACTORIAL HepG2 Assay for human Zinc Finger Protein GLI1 (AID 2282945); settings: HepG2, Attagene cis-factorial reporter mRNA, GLI element; actives raise or lower the signal
In short: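 HepG2 cells transiently transfected with cis-promoter multiplexed reporter units report endogenous transcription factor activity. After 24 h chemical exposure, reporter mRNA was quantified by RT-PCR, 6-FAM labelling, HpaI digestion and capillary electrophoresis, with bidirectional fitting against DMSO.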

[10] = target: Bile acid receptor (Homo sapiens) (UniProt Q96RI1); assay: ATG_IR1_CIS: Attagene CIS-FACTORIAL HepG2 Assay for human Nuclear Receptor Subfamily 1 Group H Member 4 (NR1H4), IR1 submotif (AID 2282946); settings: IR1 reporter transcription, actives raise or lower the signal
In short: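 Transient MRTU transfection, HepG2; 24 h dosing; RNA → RT-PCR → 6-FAM primer extension → HpaI digest → capillary electrophoresis fluorescence. Gain/loss of signal fitted relative to DMSO.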

[11] = ATG_GRE_CIS: Attagene CIS-FACTORIAL HepG2 Assay for human Glucocorticoid Response Elements (GRE) (AID 2282947); settings: HepG2 GRE cis-reporter, Attagene multiplex mRNA; actives raise or lower the signal
In short: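 Following 24 h chemical exposure of transiently transfected HepG2 cells, total RNA was reverse-transcribed and reporter cDNA amplified, fluorescently labelled and sized by capillary electrophoresis. Signal gain or loss was fitted relative to DMSO vehicle.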

[12] = ATG_ISRE_CIS: Attagene CIS-FACTORIAL HepG2 Assay for human Interferon Regulatory Factor 1 (IRF1) binding to an Interferon-Stimulated Response Element (ISRE) (AID 2282948); settings: HepG2 ISRE cis-reporter (Attagene), mRNA transcription readout; actives raise or lower the signal
In short: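 Transfected HepG2 (multiple reporter transcription units, cis elements) dosed 24 h. RNA → oligo(dT) RT → PCR → 6-FAM primer extension → HpaI → CE. DMSO = negative control/baseline.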

[13] = ATG_M_32_CIS: Attagene CIS-FACTORIAL HepG2 Assay for M32 Transcription Factor (Internal Marker) (AID 2282949); settings: HepG2 Attagene cis-factorial M32 reporter, mRNA; actives raise or lower the signal;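 note: background control marker of the multiplexed CIS panel rather than a real target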
In short: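 HepG2 cells transiently transfected with multiplexed cis-regulated reporter units, dosed 24 h. Reporter mRNA quantified by RT-PCR, 6-FAM labelling, HpaI digestion and capillary electrophoresis; bidirectional fit vs DMSO.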

[14] = ATG_M_06_CIS: Attagene CIS-FACTORIAL HepG2 Assay for M06 Transcription Factor (Internal Marker) (AID 2282950); settings: HepG2 Attagene CIS-FACTORIAL M06 internal marker reporter; actives raise or lower the signal
In short: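 HepG2 liver cells, 24 h exposure. Reporter transcripts from transfected cis-element constructs quantified by RT-PCR/capillary electrophoresis fluorescence. Bidirectional curve fit against DMSO.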

[15] = target: Hypoxia-inducible factor 1-alpha (Homo sapiens) (UniProt Q16665); assay: ATG_HIF1a_CIS: Attagene CIS-FACTORIAL HepG2 Assay for human Hypoxia Inducible Factor 1 (HIF1A) (AID 2282951); settings: HepG2 Attagene cis-factorial HIF1a reporter transcription; actives raise or lower the signal
In short: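 Transient MRTU transfection of human HepG2 liver cells, 24 h compound treatment, then total RNA isolation, oligo(dT) reverse transcription, PCR amplification, fluorescent labelling and capillary electrophoresis of reporter fragments. Gain or loss relative to DMSO.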

[16] = target: Hepatocyte nuclear factor 6 (Homo sapiens) (UniProt Q9UBC0); assay: ATG_HNF6_CIS: Attagene CIS-FACTORIAL HepG2 Assay for human Hepatocyte Nuclear Factor 6 (HNF6) (AID 2282952); settings: HepG2 Attagene cis-factorial HNF6 reporter transcription; actives raise or lower the signal
In short: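 HepG2 cells transiently transfected with cis-element-driven multiplexed reporter units measuring endogenous transcription factor activity. After 24 h exposure, reporter mRNA quantified by RT-PCR, FAM-labelled fragments and capillary electrophoresis; bidirectional fitting versus DMSO.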

[17] = target: Heat shock factor protein 1 (Homo sapiens) (UniProt Q00613); assay: ATG_HSE_CIS: Attagene CIS-FACTORIAL HepG2 Assay for human Heat Shock Transcription Factor 1 (HSE) (AID 2282953); settings: HepG2 HSE cis-reporter, Attagene RNA transcription; actives raise or lower the signal
In short: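 Endogenous transcription factor activity captured via cis-promoter reporter units transfected into HepG2; treatment lasted 24 h. Fluorescence intensity of reporter fragments analysed with bidirectional curve fitting, DMSO baseline.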

[18] = ATG_MRE_CIS: Attagene CIS-FACTORIAL HepG2 Assay for human Metal Responsive Element (MRE) (AID 2282954); settings: HepG2 MRE cis-reporter transcription, Attagene multiplex; actives raise or lower the signal
In short: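 Step one: transfect HepG2 with cis-regulated reporter units. Step two: dose 24 h. Step three: isolate RNA, RT-PCR, 6-FAM label, HpaI digest, capillary electrophoresis. Fit bidirectionally to DMSO.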

[19] = ATG_PBREM_CIS: Attagene CIS-FACTORIAL HepG2 Assay for human Phenobarbital-responsive Enhancer Module (PBREM) (AID 2282955); settings: HepG2 PBREM cis-reporter, Attagene multiplexed transcription; actives raise or lower the signal
In short: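 Endogenous transcription factors in human liver HepG2 cells drive a PBREM cis-element reporter, whose transcript level after 24 h treatment is quantified by RT-PCR with capillary electrophoresis; activity fitted in both directions against DMSO.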

Measured: outcome

Heat shock factor protein 1 (Homo sapiens), sequence (Q00613 whole entry, looked up, the tested form may be a part): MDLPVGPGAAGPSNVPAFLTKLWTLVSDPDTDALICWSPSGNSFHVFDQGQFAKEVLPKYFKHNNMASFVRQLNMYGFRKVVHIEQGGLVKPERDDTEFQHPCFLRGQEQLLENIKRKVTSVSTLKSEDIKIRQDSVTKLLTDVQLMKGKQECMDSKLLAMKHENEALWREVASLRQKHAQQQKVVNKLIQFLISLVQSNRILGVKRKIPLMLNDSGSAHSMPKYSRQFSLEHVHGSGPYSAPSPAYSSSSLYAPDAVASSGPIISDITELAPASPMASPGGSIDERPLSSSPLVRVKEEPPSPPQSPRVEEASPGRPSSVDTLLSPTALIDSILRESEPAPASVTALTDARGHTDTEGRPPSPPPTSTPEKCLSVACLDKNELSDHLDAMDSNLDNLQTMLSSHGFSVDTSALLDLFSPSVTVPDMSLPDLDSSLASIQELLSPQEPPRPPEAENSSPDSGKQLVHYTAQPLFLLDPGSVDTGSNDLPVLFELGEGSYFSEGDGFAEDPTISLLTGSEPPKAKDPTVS
Bile acid receptor (Homo sapiens), sequence (Q96RI1 whole entry, looked up): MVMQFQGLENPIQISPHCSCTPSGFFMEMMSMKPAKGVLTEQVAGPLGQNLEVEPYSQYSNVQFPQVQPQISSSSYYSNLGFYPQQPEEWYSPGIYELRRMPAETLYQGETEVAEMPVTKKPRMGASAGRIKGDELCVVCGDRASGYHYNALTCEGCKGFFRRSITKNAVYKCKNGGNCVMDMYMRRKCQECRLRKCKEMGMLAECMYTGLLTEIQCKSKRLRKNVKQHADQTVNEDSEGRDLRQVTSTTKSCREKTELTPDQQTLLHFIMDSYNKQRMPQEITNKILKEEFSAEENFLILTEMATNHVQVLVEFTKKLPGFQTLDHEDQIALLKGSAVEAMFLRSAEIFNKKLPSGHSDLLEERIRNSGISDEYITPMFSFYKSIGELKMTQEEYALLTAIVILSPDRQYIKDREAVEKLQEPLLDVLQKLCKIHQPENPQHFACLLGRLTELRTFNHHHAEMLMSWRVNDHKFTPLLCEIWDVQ
Hepatocyte nuclear factor 6 (Homo sapiens), sequence (Q9UBC0 whole entry, looked up, the tested form may be a part): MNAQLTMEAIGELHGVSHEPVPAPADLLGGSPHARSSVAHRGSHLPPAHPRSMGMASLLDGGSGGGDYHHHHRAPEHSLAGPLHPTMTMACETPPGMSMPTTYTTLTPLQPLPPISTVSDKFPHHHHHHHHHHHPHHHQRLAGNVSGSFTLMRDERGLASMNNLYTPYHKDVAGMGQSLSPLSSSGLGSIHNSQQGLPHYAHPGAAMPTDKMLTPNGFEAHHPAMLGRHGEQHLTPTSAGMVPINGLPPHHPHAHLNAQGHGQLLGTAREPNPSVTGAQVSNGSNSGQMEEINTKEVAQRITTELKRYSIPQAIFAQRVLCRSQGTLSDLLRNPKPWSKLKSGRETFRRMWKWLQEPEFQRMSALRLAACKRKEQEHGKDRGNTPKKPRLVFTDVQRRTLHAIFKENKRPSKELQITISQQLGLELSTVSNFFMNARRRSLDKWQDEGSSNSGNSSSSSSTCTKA
Hypoxia-inducible factor 1-alpha (Homo sapiens), sequence (Q16665 whole entry, looked up, the tested form may be a part): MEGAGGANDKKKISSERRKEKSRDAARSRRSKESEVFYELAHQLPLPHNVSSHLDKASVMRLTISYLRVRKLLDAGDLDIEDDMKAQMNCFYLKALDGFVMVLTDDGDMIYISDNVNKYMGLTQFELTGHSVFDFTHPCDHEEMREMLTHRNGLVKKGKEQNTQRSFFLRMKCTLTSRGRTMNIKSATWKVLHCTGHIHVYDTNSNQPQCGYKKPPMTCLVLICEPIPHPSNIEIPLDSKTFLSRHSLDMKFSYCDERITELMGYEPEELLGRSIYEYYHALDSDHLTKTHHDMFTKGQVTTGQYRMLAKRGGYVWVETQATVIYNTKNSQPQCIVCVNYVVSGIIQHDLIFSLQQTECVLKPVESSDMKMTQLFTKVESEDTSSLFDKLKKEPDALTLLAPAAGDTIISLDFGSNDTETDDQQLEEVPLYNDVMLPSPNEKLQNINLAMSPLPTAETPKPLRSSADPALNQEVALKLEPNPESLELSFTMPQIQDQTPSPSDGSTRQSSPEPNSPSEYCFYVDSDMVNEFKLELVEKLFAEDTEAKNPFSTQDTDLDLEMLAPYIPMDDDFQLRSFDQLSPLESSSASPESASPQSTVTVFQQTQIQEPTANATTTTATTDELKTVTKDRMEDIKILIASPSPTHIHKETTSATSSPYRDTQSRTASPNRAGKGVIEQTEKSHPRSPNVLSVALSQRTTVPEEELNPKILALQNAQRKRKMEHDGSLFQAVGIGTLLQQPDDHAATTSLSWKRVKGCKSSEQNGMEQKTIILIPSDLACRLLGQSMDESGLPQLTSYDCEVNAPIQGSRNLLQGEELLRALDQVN
Hepatocyte nuclear factor 3-beta (Homo sapiens), sequence (Q9Y261 whole entry, looked up): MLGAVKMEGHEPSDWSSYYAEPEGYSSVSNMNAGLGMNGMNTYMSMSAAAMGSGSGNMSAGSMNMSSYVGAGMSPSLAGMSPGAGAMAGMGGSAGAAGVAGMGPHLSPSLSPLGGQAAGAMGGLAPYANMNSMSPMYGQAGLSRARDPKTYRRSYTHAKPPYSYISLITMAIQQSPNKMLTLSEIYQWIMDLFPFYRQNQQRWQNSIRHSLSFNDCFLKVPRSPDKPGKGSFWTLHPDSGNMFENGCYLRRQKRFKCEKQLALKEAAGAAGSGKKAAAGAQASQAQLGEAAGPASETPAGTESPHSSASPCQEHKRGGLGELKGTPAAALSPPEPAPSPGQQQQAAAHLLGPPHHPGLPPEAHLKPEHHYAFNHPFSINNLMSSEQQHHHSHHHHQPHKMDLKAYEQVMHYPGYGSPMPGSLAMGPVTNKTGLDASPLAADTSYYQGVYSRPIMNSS

CCCCCCCCCCCCCCCC(=O)OCC
inactive: [1] | [2] | [3] | [4] | [5] | [6] | [7] | [8] | [9] | [10] | [11] | [12] | [13] | [14] | [15] | [16] | [17] | [18]

Cc1ccc2oc(=O)ccc2c1
inactive: [1] | [2] | [3] | [4] | [5] | [6] | [7] | [8] | [9] | [10] | [11] | [12] | [13] | [14] | [15] | [16] | [17] | [18]

CCN(CCO)c1cccc(C)c1
inactive: [1] | [2] | [3] | [5] | [6] | [7] | [8] | [9] | [12] | [13] | [14] | [15] | [16] | [17] | [18] | [19]

CCCCNc1ccc(NCCCC)c2c1C(=O)c1ccccc1C2=O
inactive: [1] | [2] | [3] | [4] | [5] | [6] | [7] | [9] | [11] | [12] | [13] | [14] | [15] | [17] | [18]

COC(F)(F)C(F)(C(F)(F)F)C(F)(F)F
inactive: [1] | [2] | [3] | [4] | [5] | [6] | [7] | [8] | [9] | [10] | [11] | [12] | [13] | [14] | [15] | [16] | [17] | [18] | [19]

CC(CC=O)CCCC(C)(C)O (configuration not stated)
inactive: [1] | [2] | [3] | [5] | [6] | [7] | [8] | [9] | [11] | [12] | [13] | [14] | [15] | [16] | [17] | [18]

NC(=O)NNC(N)=O
inactive: [1] | [2] | [3] | [5] | [6] | [7] | [8] | [9] | [10] | [11] | [12] | [13] | [14] | [15] | [16] | [17] | [18]

CCCCCCCOC(=O)CCC
inactive: [1] | [2] | [3] | [4] | [5] | [6] | [7] | [8] | [9] | [11] | [12] | [13] | [14] | [15] | [16] | [17] | [18] | [19]
